Laboratory results as given in ChEMBL document CHEMBL3988442, “University of Dundee, Small-Polar-MMV Screening Library” (2021).
For some assays here: Entries with a potency or affinity are not part of this list.

Legend:
Parameters in all cases: scale not given: direction of the effect not stated beside the values
[1] = target: Protein translocase subunit SecA (Escherichia coli (strain K12)) (UniProt P10408); assay: Assay to Identify E. coli SecA ATPase Inhibitors; type: functional; details: 30 µM
Chain of Protein translocase subunit SecA (Escherichia coli (strain K12)) (P10408 whole entry): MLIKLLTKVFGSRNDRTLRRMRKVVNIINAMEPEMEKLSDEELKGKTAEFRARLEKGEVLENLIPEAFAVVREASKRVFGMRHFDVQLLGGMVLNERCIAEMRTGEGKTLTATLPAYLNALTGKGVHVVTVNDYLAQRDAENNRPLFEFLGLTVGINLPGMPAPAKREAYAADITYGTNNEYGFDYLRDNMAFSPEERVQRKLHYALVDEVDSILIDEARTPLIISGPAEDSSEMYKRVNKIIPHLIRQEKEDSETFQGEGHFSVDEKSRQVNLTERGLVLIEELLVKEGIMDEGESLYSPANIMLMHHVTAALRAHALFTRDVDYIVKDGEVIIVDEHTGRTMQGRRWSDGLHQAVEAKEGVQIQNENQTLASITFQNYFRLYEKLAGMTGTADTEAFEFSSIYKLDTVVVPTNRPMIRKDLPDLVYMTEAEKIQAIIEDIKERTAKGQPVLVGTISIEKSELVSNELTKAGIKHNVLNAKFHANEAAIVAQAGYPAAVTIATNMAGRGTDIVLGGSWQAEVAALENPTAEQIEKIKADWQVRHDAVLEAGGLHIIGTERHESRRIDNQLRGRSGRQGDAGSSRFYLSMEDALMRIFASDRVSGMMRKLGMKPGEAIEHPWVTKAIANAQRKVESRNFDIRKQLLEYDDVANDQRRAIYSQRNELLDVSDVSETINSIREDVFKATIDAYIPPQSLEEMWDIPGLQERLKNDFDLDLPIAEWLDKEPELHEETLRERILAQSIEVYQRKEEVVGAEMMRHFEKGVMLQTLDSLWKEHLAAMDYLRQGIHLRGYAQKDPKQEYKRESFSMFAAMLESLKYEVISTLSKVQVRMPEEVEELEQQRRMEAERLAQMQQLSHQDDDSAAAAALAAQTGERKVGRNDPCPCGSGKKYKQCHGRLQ

[2] = target: T1, Ubiquitin-activating enzyme e1, putative (Leishmania donovani (strain BPK282A1)) (UniProt E9BSI1); assay: Leishmania donovani Ubiquitin Activating Enzyme (LdE1); type: functional; details: 30 µM
T1 sequence (whole entry): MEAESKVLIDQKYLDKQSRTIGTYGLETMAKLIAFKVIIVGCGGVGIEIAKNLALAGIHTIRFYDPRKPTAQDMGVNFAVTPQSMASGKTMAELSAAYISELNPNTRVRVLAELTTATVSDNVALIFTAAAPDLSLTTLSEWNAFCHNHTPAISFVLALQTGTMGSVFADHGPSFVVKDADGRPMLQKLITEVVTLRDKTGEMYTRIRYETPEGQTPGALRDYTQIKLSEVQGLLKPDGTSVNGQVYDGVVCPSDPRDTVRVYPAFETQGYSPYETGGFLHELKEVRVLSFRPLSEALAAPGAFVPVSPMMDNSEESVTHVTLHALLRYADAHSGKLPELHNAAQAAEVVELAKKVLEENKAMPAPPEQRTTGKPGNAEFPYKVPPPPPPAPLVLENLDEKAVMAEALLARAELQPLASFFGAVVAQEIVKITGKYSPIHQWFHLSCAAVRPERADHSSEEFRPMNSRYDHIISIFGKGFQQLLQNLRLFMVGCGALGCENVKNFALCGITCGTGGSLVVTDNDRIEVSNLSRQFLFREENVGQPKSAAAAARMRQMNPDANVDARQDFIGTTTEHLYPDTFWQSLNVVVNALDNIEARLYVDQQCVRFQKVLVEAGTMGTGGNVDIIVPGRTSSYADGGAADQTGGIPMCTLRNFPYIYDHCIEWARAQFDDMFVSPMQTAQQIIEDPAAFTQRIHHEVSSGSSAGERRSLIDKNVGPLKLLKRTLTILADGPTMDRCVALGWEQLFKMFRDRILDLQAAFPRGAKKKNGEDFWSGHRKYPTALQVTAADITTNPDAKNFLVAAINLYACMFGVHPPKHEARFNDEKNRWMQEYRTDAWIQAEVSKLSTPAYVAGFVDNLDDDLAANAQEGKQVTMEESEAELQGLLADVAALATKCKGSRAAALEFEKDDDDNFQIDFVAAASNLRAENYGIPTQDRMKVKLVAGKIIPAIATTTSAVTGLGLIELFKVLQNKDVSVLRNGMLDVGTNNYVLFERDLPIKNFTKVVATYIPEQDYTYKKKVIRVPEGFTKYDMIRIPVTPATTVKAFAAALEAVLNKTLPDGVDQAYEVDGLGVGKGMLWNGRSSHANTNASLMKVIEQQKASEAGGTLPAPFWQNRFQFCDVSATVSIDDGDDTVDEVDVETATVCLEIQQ

[3] = target: AMP-activated protein kinase, AMPK (Homo sapiens) (UniProt P54646+O43741+P54619+Q9UGJ0+Q9Y478+Q13131+Q9UGI9); assay: AMP-dependent Kinase enzyme assay. An in vitro enzyme assay that detects ADP turnover that is directly proportional to AMPK activity. This uses naive AMPK that is activated during the assay with MK-8722; type: functional; details: 30 µM
[4] = target: Sialic acid-binding Ig-like lectin 9 (Homo sapiens) (UniProt Q9Y336); assay: Hs-Siglec9 ALPHAscreen SOP 20170721; details: 10 µM
Chain of Sialic acid-binding Ig-like lectin 9 (Homo sapiens) (Q9Y336 whole entry): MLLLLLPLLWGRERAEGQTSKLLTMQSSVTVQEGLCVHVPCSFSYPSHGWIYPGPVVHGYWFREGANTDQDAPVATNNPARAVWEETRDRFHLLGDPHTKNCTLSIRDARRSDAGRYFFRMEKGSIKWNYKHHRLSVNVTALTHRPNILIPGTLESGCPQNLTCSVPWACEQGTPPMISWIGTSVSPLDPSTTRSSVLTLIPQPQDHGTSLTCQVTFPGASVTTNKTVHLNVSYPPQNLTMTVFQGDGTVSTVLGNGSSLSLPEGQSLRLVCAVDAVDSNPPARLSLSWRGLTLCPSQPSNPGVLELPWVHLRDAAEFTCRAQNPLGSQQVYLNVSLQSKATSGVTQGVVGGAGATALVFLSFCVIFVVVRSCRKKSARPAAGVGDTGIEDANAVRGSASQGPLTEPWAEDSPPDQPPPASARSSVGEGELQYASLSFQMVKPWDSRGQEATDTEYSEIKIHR

Trypanosoma cruzi = assay: Trypanosoma cruzi phosphomannomutase and mannose-1-phosphate guanylyltransferase assay; type: functional; details: 10 µM
[5] = target: T2, Arginase-2, mitochondrial (Homo sapiens) (UniProt P78540); assay: in vitro enzyme assay to detect the production of urea directly proportional to the activity of Arginase II; type: functional; details: 33.3 µM; also: in the data most compounds retested in dose-response had high values
T2 sequence (whole entry): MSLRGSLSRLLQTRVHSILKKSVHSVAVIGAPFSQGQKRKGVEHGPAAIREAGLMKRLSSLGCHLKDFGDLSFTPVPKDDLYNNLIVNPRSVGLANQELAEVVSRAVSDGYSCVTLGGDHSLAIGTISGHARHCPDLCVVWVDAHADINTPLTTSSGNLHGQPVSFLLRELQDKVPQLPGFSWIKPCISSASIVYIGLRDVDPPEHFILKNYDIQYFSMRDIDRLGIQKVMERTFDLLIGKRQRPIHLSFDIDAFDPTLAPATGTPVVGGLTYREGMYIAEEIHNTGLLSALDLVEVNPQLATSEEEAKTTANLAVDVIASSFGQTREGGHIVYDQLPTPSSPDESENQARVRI

[6] = target: T3, Proteasome subunit beta (Trypanosoma cruzi) (UniProt O96673); assay: Trypanosoma cruzi proteasome chymotrypsin-like activity (TcProtChymo) assay.; also: in the data most compounds retested in dose-response had high values; type: functional; details: 9.37 µM
T3 sequence (whole entry): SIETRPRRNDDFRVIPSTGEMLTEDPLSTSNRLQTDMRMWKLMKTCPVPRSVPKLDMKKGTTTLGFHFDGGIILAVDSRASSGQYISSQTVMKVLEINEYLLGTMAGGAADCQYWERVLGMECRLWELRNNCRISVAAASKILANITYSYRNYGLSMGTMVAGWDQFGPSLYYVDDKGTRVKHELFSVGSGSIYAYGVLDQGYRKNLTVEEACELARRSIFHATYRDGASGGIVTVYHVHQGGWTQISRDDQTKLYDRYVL

Homo sapiens = organism: Homo sapiens; assay: To identify inhibition of the IFN signalling (Jak-Stat) pathway via expression of an eGFP reporter gene under the control of an IFN-stimulated response element (ISRE) containing MxA promoter.; type: functional; details: 30 µM
[7] = target: T4, Tyrosyl-tRNA synthetase, putative (Trypanosoma cruzi (strain CL Brener)) (UniProt Q4DSP6); assay: Trypanosoma cruzi tyrosyl tRNA synthetase (TcYRS) _High Tyrosine SOP; type: functional; details: 30 µM; also: in the data most compounds retested in dose-response had high values
T4 sequence (whole entry): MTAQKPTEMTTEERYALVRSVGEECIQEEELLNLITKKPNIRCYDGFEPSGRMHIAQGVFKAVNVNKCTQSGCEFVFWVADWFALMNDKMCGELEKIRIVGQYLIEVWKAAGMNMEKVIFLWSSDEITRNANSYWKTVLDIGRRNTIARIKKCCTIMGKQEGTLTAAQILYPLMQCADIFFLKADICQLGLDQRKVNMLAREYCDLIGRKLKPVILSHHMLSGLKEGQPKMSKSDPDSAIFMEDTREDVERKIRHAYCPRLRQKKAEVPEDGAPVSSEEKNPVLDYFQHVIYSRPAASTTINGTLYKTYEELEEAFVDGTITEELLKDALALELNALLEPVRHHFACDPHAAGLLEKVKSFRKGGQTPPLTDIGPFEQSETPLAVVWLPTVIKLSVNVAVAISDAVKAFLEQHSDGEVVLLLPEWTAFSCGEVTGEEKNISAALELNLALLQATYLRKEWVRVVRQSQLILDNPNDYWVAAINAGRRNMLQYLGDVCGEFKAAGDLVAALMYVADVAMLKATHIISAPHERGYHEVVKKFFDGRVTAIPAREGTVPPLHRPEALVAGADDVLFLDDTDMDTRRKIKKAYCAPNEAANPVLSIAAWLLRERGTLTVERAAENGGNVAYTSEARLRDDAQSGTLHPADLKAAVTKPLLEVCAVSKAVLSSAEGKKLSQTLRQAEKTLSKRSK

[8] = target: T4, Tyrosyl-tRNA synthetase, putative (Trypanosoma cruzi (strain CL Brener)); assay: Trypanosoma cruzi tyrosyl tRNA synthetase (TcYRS) SOP; type: functional; details: 30 µM
[9] = target: Chromo domain-containing protein 1 (Saccharomyces cerevisiae (strain ATCC 204508 / S288c) (Baker's yeast)) (UniProt P32657); assay: ScCHD-1 Enzyme Inhibition Assay; type: functional; details: 30 µM; also: in the data most compounds retested in dose-response had high values
Chain of Chromo domain-containing protein 1 (Saccharomyces cerevisiae (strain ATCC 204508 / S288c) (Baker's yeast)) (P32657 whole entry, the tested form may be a part): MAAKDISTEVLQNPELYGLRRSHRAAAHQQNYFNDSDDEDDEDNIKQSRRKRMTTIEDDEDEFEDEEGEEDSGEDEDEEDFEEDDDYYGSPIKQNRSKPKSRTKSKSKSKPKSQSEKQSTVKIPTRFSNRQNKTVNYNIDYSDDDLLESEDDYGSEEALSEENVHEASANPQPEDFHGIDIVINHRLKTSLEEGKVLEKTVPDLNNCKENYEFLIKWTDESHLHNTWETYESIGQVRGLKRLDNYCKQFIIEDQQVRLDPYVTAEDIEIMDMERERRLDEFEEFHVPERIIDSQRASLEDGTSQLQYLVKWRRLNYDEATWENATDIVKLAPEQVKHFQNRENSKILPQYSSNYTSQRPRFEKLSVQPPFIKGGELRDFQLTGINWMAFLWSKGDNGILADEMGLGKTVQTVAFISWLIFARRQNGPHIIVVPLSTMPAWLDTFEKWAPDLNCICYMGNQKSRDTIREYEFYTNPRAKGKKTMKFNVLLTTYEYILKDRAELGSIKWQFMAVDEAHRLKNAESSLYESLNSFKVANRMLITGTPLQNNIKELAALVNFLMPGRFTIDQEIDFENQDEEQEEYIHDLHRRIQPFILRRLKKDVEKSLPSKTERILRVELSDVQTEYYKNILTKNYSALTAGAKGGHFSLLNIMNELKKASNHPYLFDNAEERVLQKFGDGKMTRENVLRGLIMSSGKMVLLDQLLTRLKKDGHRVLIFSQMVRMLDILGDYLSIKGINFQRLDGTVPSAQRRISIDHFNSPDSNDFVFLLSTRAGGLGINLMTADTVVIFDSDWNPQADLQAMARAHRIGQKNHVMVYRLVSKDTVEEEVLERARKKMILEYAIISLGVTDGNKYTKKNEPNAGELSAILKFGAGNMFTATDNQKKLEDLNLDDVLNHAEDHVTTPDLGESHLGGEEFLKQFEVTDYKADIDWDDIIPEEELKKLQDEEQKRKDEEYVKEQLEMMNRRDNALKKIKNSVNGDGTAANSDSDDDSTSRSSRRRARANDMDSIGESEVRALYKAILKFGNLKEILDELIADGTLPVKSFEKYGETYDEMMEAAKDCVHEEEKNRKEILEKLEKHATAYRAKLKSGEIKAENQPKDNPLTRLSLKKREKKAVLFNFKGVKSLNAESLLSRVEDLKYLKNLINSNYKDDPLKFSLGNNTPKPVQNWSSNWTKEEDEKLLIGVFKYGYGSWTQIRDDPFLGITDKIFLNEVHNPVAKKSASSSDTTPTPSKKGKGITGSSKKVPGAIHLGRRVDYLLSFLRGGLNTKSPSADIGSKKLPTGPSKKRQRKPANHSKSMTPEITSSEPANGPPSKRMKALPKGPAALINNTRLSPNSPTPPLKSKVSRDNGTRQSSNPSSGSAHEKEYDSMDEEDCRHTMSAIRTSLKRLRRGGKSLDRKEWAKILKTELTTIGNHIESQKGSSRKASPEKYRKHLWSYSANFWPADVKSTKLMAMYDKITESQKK

| Compound | Percent Effect [1] | Percent Effect [2] | Percent Effect [3] | Percent Effect [4] | Percent Effect (Trypanosoma cruzi) | Percent Effect [5] | Percent Effect [6] | Percent Effect (Homo sapiens) | Percent Effect [7] | Percent Effect [8] | Percent Effect [9] |
| --- | --- | --- | --- | --- | --- | --- | --- | --- | --- | --- | --- |
| COc1cccc(COCC(=O)N2CCCC(c3nncn3C)C2)c1 (stereo unspecified) | -4.98% | 13.5% | -6.54% | 18.4% | 3.11% | -6.81% | 0.721% | 13.5% | 4.43% | 16.1% | -11.8% |
| O=C(CCNc1ncccn1)NCCc1ccn(-c2ccccc2)n1 | -3.96% | 21.5% | -1.83% | -7.45% | 4.82% | 0.215% | 15.4% | -2.32% | 6.25% | 20.2% | -24.6% |
| O=C(Cc1ccc(F)cc1)NCCNCC1CNc2ccnn2C1 (stereo unspecified) | -1.32% | 18.9% | -4.44% | 24.8% | 10.8% | 10% | 6.72% | 2.03% | 8.99% | 17.1% | -7.92% |
| CCOC(=O)c1sc(NC(=O)CN(C)S(C)(=O)=O)c(C#N)c1C | -1.3% | 10.4% | 11.5% | -2.4% | -1.87% | 4.52% | 9.4% | 21.1% | 3.17% | 14.1% | -8.72% |
| Cc1nccn1C1CCCN(C(=O)c2ccc(N3CCCC3)nn2)C1 (stereo unspecified) | -4.79% | 10.5% | -5.31% | 8.97% | 1.59% | -0.719% | -4.65% | 2.56% | 4.43% | 11.1% | -6.5% |
| Cn1cc(C2CCCN2C(=O)c2ccc(Br)o2)cn1 (stereo unspecified) | -4.98% | 13.2% | 2.02% | -8.81% | -3.64% | 1.08% | 1.27% | 16.1% | 0.493% | 1.24% | 1.07% |
| Cc1cc(CC(=O)N(CC2CN(C)CCO2)c2nccs2)no1 (stereo unspecified) | 1.69% | 0% | -0.764% | 6.8% | 6.41% | 2.03% | 1.08% | -15.8% | 0% | 6.1% | -3.54% |
| CC(O)CN1CCN(C(=O)c2cnn(-c3ccccc3F)c2)CC1 (stereo unspecified) | -6% | 13.3% | -6.53% | 24.2% | 5.75% | 15.6% | 9.59% | 10.4% | -0.546% | 8.64% | -7.25% |
| Cc1oncc1C(=O)N1CCC2(C1)CN(c1cccnc1)C(=O)CN2C (stereo unspecified) | -3.58% | 10.7% | -0.768% | -0.716% | 4.05% | -53.6% | 4.27% | -6.85% | 2.08% | 5% | -5.61% |
| Cc1nc(C(=O)N2CCCC(c3cccc(-n4ccnc4)n3)C2)co1 (stereo unspecified) | -7.87% | 1.35% | 2.78% | 1.23% | -5.34% | -2.55% | 10.1% | 12.6% | 0% | 1.3% | -6.74% |
| Cc1nc(CN2CCc3cncnc3C2)oc1C | -0.217% | 2.74% | -102% | 7.08% | 5.09% | 16.8% | 3.55% | 2.92% | 2.15% | 12.5% | -7.36% |
| CCOc1ccc(CN(C)C(=O)NC(C)c2nncn2C)cc1 (stereo unspecified) | 1.14% | 15.3% | -8.94% | 7% | 0.0972% | 4.42% | 18.4% | 11.4% | 7.37% | 5.13% | -0.989% |
| CCn1cc(CN2CCCN(C(=O)c3ccn(C)c(=O)c3)CC2)cn1 | -0.55% | 20.8% | -9.71% | -17.4% | 4.02% | -0.632% | 10.9% | 11.6% | 10.5% | 23.5% | -18.6% |
| O=C(c1ccc(F)c(F)c1)N1CCCC(Nc2ccc(F)cc2)C1 (stereo unspecified) | -2.99% | -2.7% | -4.26% | 1.48% | 6.56% | -2.86% | 2.59% | 19.7% | 6.88% | 7.32% | -2.35% |
| Cc1nc(C)n(C2CCCN(C(=O)CCCOc3ccccc3)C2)n1 (stereo unspecified) | -1.32% | 0% | 6.84% | 4.93% | 1.5% | -2.85% | -1.18% | -22.8% | 2.91% | 9.76% | -5.8% |
| c1ccc(NCc2cn3c(n2)CN(Cc2cccnc2)CC3)nc1 | -5.07% | 13.5% | 2.94% | -3.31% | -2.83% | 4.78% | 23.6% | 4.12% | -1.08% | 10.3% | 0.00712% |
